{
  "source": "PubChem BioAssay",
  "note": "A number with no mark means an inactive call. No rule for the calls is given here.",
  "data": [
    {"target": "Pantothenate synthetase (Mycobacterium tuberculosis (strain ATCC 25618 / H37Rv)) (UniProt P9WIL5)", "sequence (P9WIL5 whole entry, looked up)": "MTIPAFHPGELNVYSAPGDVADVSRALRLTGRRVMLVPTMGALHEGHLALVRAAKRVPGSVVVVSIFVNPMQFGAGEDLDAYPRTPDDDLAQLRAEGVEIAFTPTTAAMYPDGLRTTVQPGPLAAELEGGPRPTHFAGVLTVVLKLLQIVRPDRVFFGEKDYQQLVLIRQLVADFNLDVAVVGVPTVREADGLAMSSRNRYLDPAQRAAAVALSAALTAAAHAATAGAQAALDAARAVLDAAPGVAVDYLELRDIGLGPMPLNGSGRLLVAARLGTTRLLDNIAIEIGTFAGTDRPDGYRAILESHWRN", "assay": "Coupled enzyme confirmation of inhibitors against recombinant Mtb PanC (AID 375);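 also: 0% = full reaction with vehicle and 100% = no enzyme background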", "settings": "coupled enzyme assay; at 10 µM, active compounds read high", "units": {"inhibition": "%"}, "values": [
      {"smiles": "CN(CC(=O)Nc1ccc(F)c(Cl)c1)S(=O)(=O)c1cccc2nsnc12", "inhibition": 0},
      {"smiles": "Cc1occc1-c1nnc(SCC(=O)N2CCOCC2)n1Cc1ccco1", "inhibition": 6},
      {"smiles": "COC(=O)C(NC(C)=O)(Nc1nc2ccc(S(C)(=O)=O)cc2s1)C(F)(F)F", "note": "(stereo not given)", "inhibition": 0},
      {"smiles": "COC(=O)c1ccccc1NC(=O)C1CC(=O)N(c2ccc(F)cc2)C1", "note": "(stereo not given)", "inhibition": 20},
      {"smiles": "O=S1(=O)CCN2C(=N1)SC1=C2CCN(Cc2ccccc2)C1", "inhibition": 2},
      {"smiles": "CC(C)C[C@H](NC(=O)Nc1cccc(C(F)(F)F)c1)C(=O)O", "inhibition": 0},
      {"smiles": "COc1cccc(-c2cc(C(=O)Nc3c(C)nn(Cc4ccccc4)c3C)no2)c1", "inhibition": 0},
      {"smiles": "Cc1cc(C)n2cc(CSc3nnnn3C)nc2n1", "inhibition": 0},
      {"smiles": "c1ccc2[nH]c(CSc3nnc(-c4ccncc4)o3)nc2c1", "inhibition": 4},
      {"smiles": "CC(=O)SCC(=O)N=c1sc2cc(F)ccc2n1C", "inhibition": 0},
      {"smiles": "CC(C)Cn1c(N)c(C(=O)NCCN2CCOCC2)c2nc3ccccc3nc21", "inhibition": 0},
      {"smiles": "CCOC(=O)c1c(NC(=O)OC)sc2c1CCC2", "inhibition": 0},
      {"smiles": "CC(C(=O)OCn1nnc2ccccc2c1=O)N1C(=O)c2ccccc2C1=O", "note": "(stereo not given)", "inhibition": 0},
      {"smiles": "CCCCN(CCCC)CCn1cnc2c([nH]c3ccc(OC)cc32)c1=O", "inhibition": 4},
      {"smiles": "O=C(COC(=O)c1cc(S(=O)(=O)N2CCOCC2)cs1)c1ccccc1", "inhibition": 0},
      {"smiles": "O=C(CN1CCN(c2ccc(F)cc2)CC1)OCc1ccccc1", "inhibition": 3},
      {"smiles": "C=CCOc1nc(N(C)C)nc(N(C)C)n1", "inhibition": 7},
      {"smiles": "CCOC(=O)Nc1c(O)ccc2oc(C)c(-c3ccccc3)c12", "inhibition": 0},
      {"smiles": "Cn1cc(Cl)c(C(=O)NC2CCCC2)n1", "inhibition": 6},
      {"smiles": "COC(=O)Cn1c2c(c3cc(C)ccc31)CCCC2", "inhibition": 1},
      {"smiles": "O=C(NCc1ccco1)c1cccc(S(=O)(=O)N2CCCCC2)c1", "inhibition": 0},
      {"smiles": "CNC(=O)CSc1nnc(-c2ccc(S(=O)(=O)N3CCCC3)cc2)n1-c1cccc(C)c1C", "inhibition": 0},
      {"smiles": "CC(C)COC(=O)C(C#N)c1nc2ccccc2nc1N1CCN(Cc2ccccc2)CC1", "note": "(stereo not given)", "inhibition": 0},
      {"smiles": "Cc1ccc(S(=O)(=O)NCCCCC(NC(=O)OC(C)(C)C)C(=O)O)cc1", "note": "(stereo not given) (tested in a mixture with another compound)", "inhibition": 0},
      {"smiles": "Cc1ccc(Cn2nnc3c(=O)n(CC(=O)NCC4CCCO4)cnc32)cc1", "note": "(stereo not given)", "inhibition": 0},
      {"smiles": "Fc1ccccc1-c1nc(-c2ccccc2)no1", "inhibition": 5},
      {"smiles": "Cc1nc2cc(C(=O)O)ccc2n1-c1ccc(F)cc1F", "inhibition": 2},
      {"smiles": "Cn1c(=O)oc2cc(S(=O)(=O)N3CCC(C(=O)Nc4ccc(OC(F)(F)F)cc4)CC3)ccc21", "inhibition": 0},
      {"smiles": "CC(C)NC(=O)c1ccc2c(c1)nnn2C", "inhibition": 0},
      {"smiles": "COc1ccc(OC)c(-c2cc(C(=O)NCc3cccs3)no2)c1", "inhibition": 0},
      {"smiles": "CCCC1C(C#N)=C(N)Oc2n[nH]c(C(C)(C)C)c21", "note": "(stereo not given)", "inhibition": 0},
      {"smiles": "CCOC(=O)c1c(COC(=O)c2ccco2)nc2ccccc2[n+]1[O-]", "inhibition": 0},
      {"smiles": "Cc1ccc2nc(SC(C)C(=O)N3CCCC3)[nH]c2c1", "note": "(stereo not given)", "inhibition": 2},
      {"smiles": "CC1=C(C(=O)Nc2cccnc2)C(c2ccc(C(C)C)cc2)n2ncnc2N1", "note": "(stereo not given)", "inhibition": 1},
      {"smiles": "CNCCC=C1c2ccccc2CCc2ccccc21", "inhibition": 0},
      {"smiles": "CCn1c(SCC(=O)Nc2nc(C)cs2)nnc1-c1ccco1", "inhibition": 0},
      {"smiles": "O=C(NCCCCNC(=O)c1cccnc1)c1cccnc1", "inhibition": 0},
      {"smiles": "CCOC(=O)Cn1c(=O)c(-c2ccccc2N)nc2ccccc21", "inhibition": 3},
      {"smiles": "Cc1cc(S(=O)(=O)N(Cc2ccccc2)Cc2ccc(N(C)C)cc2)ccc1-n1cnnn1", "inhibition": 0},
      {"smiles": "Cc1noc(C)c1C(=O)Nc1sc(C)c(C)c1C#N", "inhibition": 2}
    ]}
  ]
}
